Screening data (PubChem BioAssay)
Rows were chosen to be rich in hits. Some 4.1% of all compounds tested hit in one or more screens of this group.
IDE cell activ = human IDE activators in live cells, primary screen, fluorescence polarization, HEK cells, FAbeta-B substrate; activation, % at 5.96 µM; FAbeta-B cleavage; 0% vehicle, 100% cell-free pure enzyme wells; AID 493087, 2011; 0.073% of 340,000 active;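 active = activation above the mean of all tested compounds plus 3 SD, set per screening campaign, cut at about 17% in these data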
PfM18AAP inh = PfM18AAP inhibitors, malaria aminopeptidase, primary screen, biochemical, QFRET, recombinant enzyme | 1.2% of 290,000 active | inhibition, % at 7.35 µM | M18 aspartyl aminopeptidase (Plasmodium falciparum 3D7) | H-Glu-NHMec fluorogenic cleavage | AID 1822, 2009;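 active = inhibition above the campaign mean inhibition over all tested compounds plus 3 SD, cut at about 28% in these data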;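 also: 0% = plate median of test compound wells and 100% = 2 mM ZnCl2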
CaV13 FRET inh = Disruptors of the CACNA1D IQ motif to Ca2+-dependent inactivation inhibitor domain association, primary screening, Förster resonance energy transfer in intact living …; 0.098% of 340,000 active; HEK cells, CFP/YFP FRET ICDI-IQ, plate reader, 10 min; percent FRET-ratio fall versus neutral wells; inhibition, % at 12.3 µM; AID 743397;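 active = mean replicate inhibition of at least 30% and at least 1% of replicates passing that level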;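 also: 0% = median of the neutral control wells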
ALR inh = inhibitors of human ALR sulfhydryl oxidase, primary screen, biochemical, H2O2 detection, HRP-luminol luminescence, single point. inhibition, % (no concentration beside the values). FAD-linked sulfhydryl oxidase ALR (Homo sapiens), P55789. purified ALR, DTT oxidation. 3.8% of 290,000 active;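 active = mean replicate inhibition above about 79%, with every replicate also reaching it, limit read from the data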
Target sequence (P55789 whole entry, looked up): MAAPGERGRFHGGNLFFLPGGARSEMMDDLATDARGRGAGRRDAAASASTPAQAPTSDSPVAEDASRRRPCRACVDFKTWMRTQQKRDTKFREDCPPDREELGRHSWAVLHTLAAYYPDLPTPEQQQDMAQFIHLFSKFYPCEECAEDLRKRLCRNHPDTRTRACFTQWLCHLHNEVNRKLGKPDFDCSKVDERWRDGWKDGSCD
IDE cell inh = human IDE inhibitors in live cells, primary screen, fluorescence polarization, HEK cells, FAbetaB substrate; 0.41% of 320,000 active; Insulin-degrading enzyme (Homo sapiens), P14735; FAbetaB cleavage; AID 434962, 2010; inhibition, % at 5.59 µM;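 active = percent inhibition above the average of all tested compounds plus 3 SD, set per screening campaign, cut at about 16% in these data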;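 also: IDE supplied by intact live HEK cells; FP after avidin binding of uncleaved biotin substrate so inhibition keeps polarization high; 0% = DMSO wells and 100% = 60 µM reference IDE inhibitor Ii1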
PolyA inhibitor = polyadenylation inhibitors in yeast reporter cells, primary screen, luminescence, S. cerevisiae; activity score, % at 12 µM; S. cerevisiae SKY197-pL101 polyadenylation reporter, beta-gal luminescence; efflux-impaired pdr1/pdr3 knockout yeast; score 100 = 6 SD above DMSO; 0.02% of 300,000 active;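 active = lowest replicate activity score at least 50, where 100 means six control SD above control mean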;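 also: yeast exposed to compound for 9 h at 30 °C; higher score means more reporter readthrough which indicates perturbed polyadenylation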
The depositor's hits bear a star; nt = no result shown.

SMILES	IDE cell activ	PfM18AAP inh	CaV13 FRET inh	ALR inh	IDE cell inh	PolyA inhibitor
Cc1[nH]n(C)c(=O)c1C(=O)c1c(-c2ccccc2Cl)noc1C	9	7	-3	85*	2	-25
COc1ccc(C2NC(=O)C(C#N)=C(S)N2c2ccccc2)cc1OC (centres undefined)	-5	1	-1	94*	7	-11
C=CCn1c(SCC(=O)Nc2ccc(O)cc2)nc2sc(CC)cc2c1=O	0	5	-7	97*	-2	-5
O=C(CNC(=O)c1ccccc1F)Nc1ccccc1C(F)(F)F	9	-1	0	1	-2	0
Cc1cc(C)c(S(=O)(=O)Nc2cnc3ccccc3c2)c(C)c1	2	4	-3	0	0	1
Cc1noc(NS(=O)(=O)c2ccc(NC(=O)CCN3C(=O)c4ccccc4C3=O)cc2)c1C	7	3	-2	94*	-4	-6
CC(=O)NN1C(=O)/C(=C\c2ccc(C)cc2)SC1=S	-4	8	-3	-4	-1	7
S=c1nc[nH]c2c1[nH]c1ccccc12	-14	11	-1	98*	6	15
Cn1cccc1Cc1nnc(SCC(=O)NCc2ccccc2Cl)n1-c1ccc(F)cc1	0	-3	-11	33	-1	73*
Cn1cccc1Cc1nnc(SCC(=O)NCCc2ccccc2)n1C	-1	0	3	59	3	-13
CC(C)Cc1csc(NC(=O)c2ccccc2Cl)c1C(=O)O	5	-1	-6	96*	2	5
Cc1c(NS(=O)(=O)c2ccccc2)cc(Cl)c(O)c1C	3	-7	-4	99*	-3	14
CCCc1nc(SC2CCCC2)c2c(=O)n(C)c(=O)n(C)c2n1	2	nt	-3	98*	1	-17
O=C(O)c1cccc(S(=O)(=O)Nc2ccc3[nH]c(=O)[nH]c3c2)c1	1	3	-6	15	7	-28
CN(c1nc2nonc2nc1NC1CC1)C1CCOC1 (centres undefined)	-1	0	-3	-5	4	-14
Cc1ccc(CNc2ccc3c(c2)ncn3C(C)C)cc1	1	24	-2	93*	-2	9
Cc1ccc(NC2CCCN(C(=O)c3ccoc3C)C2)cc1C (centres undefined)	5	5	nt	98*	nt	-19
O=C(NNC(=O)c1ccccc1-c1ccccc1C(=O)O)c1ccccc1	2	-5	-3	-14	1	-9
Cc1cc(OC(=O)CNC(=O)OC(C)(C)C)c2c(C)cc(=O)oc2c1	6	-2	-3	91*	3	7
Nc1cc(=O)[nH]c(SCC(=O)Nc2cccc([N+](=O)[O-])c2)n1	13	-7	3	22	-10	13
O=C(CCN1C(=O)/C(=C/c2ccc(F)cc2)SC1=S)NNC(=O)c1ccncc1	2	8	-5	1	-1	-16
Cn1cc(C(=O)N2CCCC(Nc3ccc(F)cc3)C2)c2ccccc21 (centres undefined)	1	-1	-2	88*	-5	12
COc1cc(/C=N/NC(=S)NCCN2CCOCC2)cc(OC)c1O	9	13	-5	99*	1	-10
COc1ccc(C2CC(C(F)(F)F)n3nc(C(=O)O)c(Cl)c3N2)cc1OC (centres undefined)	18*	-1	-4	1	-2	17
Cc1ccc(SCCN2CCC(C(C)(C)C)CCC2=O)cc1 (centres undefined)	7	5	6	-1	1	-5
SMILES	IDE cell activ	PfM18AAP inh	CaV13 FRET inh	ALR inh	IDE cell inh	PolyA inhibitor
N#C/C(=C/c1ccc(C(=O)O)cc1)C(=O)NCc1ccccc1	4	-2	-7	13	-4	6
Cc1ccc(S(N)(=O)=O)cc1NC(=O)/C=C/c1ccc2c(c1)OCO2	1	-12	4	2	2	-9
O=[N+]([O-])c1cccc(OCC(O)CN2CCN(S(=O)(=O)c3cc(Cl)ccc3Cl)CC2)c1 (centres undefined)	3	12	-3	-4	7	-1
CC(C)CN1C(=O)C(=O)N(CC(=O)c2ccc3c(c2)OCO3)C1=O	3	nt	-7	nt	-7	2
CCn1c(N)c(C(=O)N2CCOCC2)sc1=S	-4	-4	-5	98*	-4	15
CCc1c(C)nc(SCC(=O)NNC(=O)Cc2ccc(OC)cc2)[nH]c1=O	5	29*	3	0	3	22
O=[N+]([O-])c1ccc(Br)c(CN2CCN(c3ncc(Cc4ccccc4)cn3)CC2)c1	nt	nt	-10	nt	nt	nt
CC(C)(C)c1ccc(CC(=O)N2CCC2(C)C(=O)NCc2cccs2)cc1 (centres undefined)	nt	nt	-12	nt	nt	nt
Cc1cc(C)cc(Cn2ncc(Cl)c(Cl)c2=O)c1	nt	-17	-3	96*	-3	-8
CCn1c(=O)cc(SCC(=O)NCc2ccc(C)o2)c2ccccc21	-4	-5	-9	98*	7	6
Cc1noc(C)c1C(=O)N1CCC1(C)C(=O)NS(=O)(=O)c1ccccc1C(F)(F)F (centres undefined)	nt	nt	-4	nt	nt	nt
C/C(=N\Nc1nc(C(C)(C)C)cs1)c1ccccc1	4	8	-4	98*	2	2
CCCc1cc(C(=O)N2CCCC(N3CCN(c4ccccc4F)CC3)C2)n(C)n1 (centres undefined)	0	-1	-7	-5	1	-17
Cc1csc(Nc2cccc3ccccc23)n1	5	7	-18	2	-1	-6
OC(CN1CCNCC1)Cn1ccc2ccccc21 (centres undefined)	nt	0	nt	-4	18*	-18
Cc1[nH]c2ccccc2c1-c1csc(NC(=O)CSCCO)n1	3	4	6	99*	7	-3
CCc1ccc(C(C(=O)NC2CCCC2)N(CCOC)C(=O)CCC(=O)Nc2cc(C)on2)cc1 (centres undefined)	6	0	-8	4	1	-6
O=C(CSc1nnc(NC(=O)c2ccccc2F)s1)NCC1CCCO1 (centres undefined)	4	2	-3	-16	-3	14
Cc1ccc(CNC(=O)c2ccc(Cl)cc2[N+](=O)[O-])cc1	-1	5	-4	-5	-2	-8
Brc1c(CSc2nc3ccccc3o2)nc2ncccn12	-2	3	-4	100*	13	-1
